Hit rate of the full screen: of about 300,000 compounds, about 2,300 (0.77%) were called active. What follows is part of a selection rich in actives, with near analogues and random picks from the rest. Unmarked numbers belong to inactive results.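 Rule for the calls: active = more than half of replicate wells show activity change below -50%, luminescence cut by over half; inconclusive = some wells, but at most half, below -50%; inactive = no replicate well below -50%.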
Assay: HSF1 inhibitors in luciferase reporter cells, primary screen, cell-based, NIH3T3, luminescence (AID 2098);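 note: luciferase reports HSF-1 transcriptional activity via heat shock element; 0% = median of DMSO wells and -100% = zero luminescence signal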
Details: NIH3T3-HGL HSE-luciferase, MG132-induced, luminescence 8 h; active compounds read low; screened at 7.5 µM (by protocol)
Work on `COc1ccccc1CNS(=O)(=O)c1cc2c3c(c1)CCC(=O)N3CCC2` yielded an activity change, negative = inhibition of -0.185%.
In the case of `O=C(Nc1ccc(C(=O)O)c(O)c1)c1ccccc1`, the activity change, negative = inhibition is reported as 2.77%.
Work on `CC(=O)NC1CCN(CC(=O)Nc2nccs2)CC1` yielded an activity change, negative = inhibition of 0.912%.
Compound `O=C(CCCCCn1c(=S)[nH]c2cc3c(cc2c1=O)OCO3)N1CCN(c2ccc(F)cc2)CC1` has an activity change, negative = inhibition of 0.967%.
For `O=C(COC(=O)c1cccc(Cl)c1)Nc1ccc2[nH]c(=O)[nH]c2c1`, the activity change, negative = inhibition was -4.05%.
Compound `CCCNC(=O)CCn1cc(-c2ccc(OC)cc2)nc1CCN` has an activity change, negative = inhibition of -7.76%.
`O=C(COC(=O)c1cnccn1)Nc1ccc(Cl)cc1C(F)(F)F` gave an activity change, negative = inhibition of -5.67%.
For `COc1ccccc1CNC(=O)CSc1nc(=O)n(Cc2ccncc2)c2c1CCC2`, the activity change, negative = inhibition was -0.526%.
`COc1ccc(Oc2c(Cl)cnn(-c3ccccc3)c2=O)cc1` gave an activity change, negative = inhibition of -5.38%.
Work on `COCCCNC(=S)N1CCCC(c2nc3cc(C)c(C)cc3[nH]2)C1` (stereo not given) yielded an activity change, negative = inhibition of 5.14%.
With `Cc1cc(C(=O)COC(=O)C2CC2)c(C)n1-c1ccc(F)cc1` the activity change, negative = inhibition was -71.9% (active).
In the case of `Cc1nc(C)c(-c2nnc(-c3cccc(S(=O)(=O)N(C)C)c3)o2)cc1C(=O)NN`, the activity change, negative = inhibition is reported as -63.1% (active).
Work on `COc1ccc(C(=O)Nc2cccc(NC(=O)c3ccc(OC)cc3OC)n2)c(OC)c1` yielded an activity change, negative = inhibition of -27.9%.
Work on `COC(=O)c1cc(S(=O)(=O)Nc2ccc(C)c(F)c2)c[nH]1` yielded an activity change, negative = inhibition of 5.93%.
`CCOC(=O)N1CCN(C(=O)c2ccccc2SCC(=O)NCC2CCCCC2)CC1` showed an activity change, negative = inhibition of 6.98%.
`Cn1c(=S)sc2ccc3ccccc3c21` gave an activity change, negative = inhibition of -1.53%.
`COc1cc(SC)ccc1C(=O)Nc1cc(C)ccn1` gave an activity change, negative = inhibition of 28.6%.
With `COc1ccc(-n2nnnc2-c2nc3ccccc3s2)cc1` the activity change, negative = inhibition was -65.3% (active).
`O=C(CN1CCOCC1)Nc1cccc([N+](=O)[O-])c1` gave an activity change, negative = inhibition of 6.69%.
In the case of `Cc1cc(C(=O)OC(C)C(=O)NC2CCCCC2C)c(C)o1` (stereo not given), the activity change, negative = inhibition is reported as 3.94%.
With `COc1ccc(NC(=O)c2cc(-c3ccc(C)cc3)on2)cc1` the activity change, negative = inhibition was -1.83%.
`CC1(C)O[C@@H]2CC3C4C[C@H](F)C5=CC(=O)C=CC5(C)C4C(O)CC3(C)[C@]2(C(=O)CO)O1` (stereo not given in full) showed an activity change, negative = inhibition of -32.3%.
`Cc1csc(SCC(=O)Nc2sccc2C#N)n1` showed an activity change, negative = inhibition of 9.14%.
`Cc1ccc(C)c(N2CCN(C(=O)CCCCn3c(=O)[nH]c4ccccc4c3=O)CC2)c1` gave an activity change, negative = inhibition of 1.8%.
In the case of `COC(=O)/C=C\C(=O)Nc1cccc([N+](=O)[O-])c1`, the activity change, negative = inhibition is reported as -76.8% (active).
For `C=CCOc1ccc(/C=C2\SC(=S)N(CCC(=O)O)C2=O)cc1`, the activity change, negative = inhibition was -55% (active).
In the case of `CCN(CC(=O)N1CCCC1)S(=O)(=O)c1ccc(F)cc1`, the activity change, negative = inhibition is reported as -65.5% (active).
Compound `Cc1ccc(Cl)c(OCC(=O)N(C)CC(=O)Nc2ccc(N3CCOCC3)cc2)c1` has an activity change, negative = inhibition of 4.7%.
For `COC(=O)CCCC1=CC2=CC(=O)C(C)(OC(=O)c3cccs3)C(=O)C2=CN1CC1CC1` (stereo not given), the activity change, negative = inhibition was -2.87%.
In the case of `CCOc1ccc(OCc2cccc(C(=O)N(CC)CC)c2)cc1`, the activity change, negative = inhibition is reported as -51.8% (active).
In the case of `COc1ccc(Cl)cc1C=CC=NNC(=O)c1ccncc1`, the activity change, negative = inhibition is reported as 5.04%.
`O=C(O)CCn1c(Cc2ccccc2)nc2ccccc21` showed an activity change, negative = inhibition of 0.662%.
`O=C(NC1CCCCC1)c1ccc(-c2ccc(Cl)cc2)o1` showed an activity change, negative = inhibition of 43.4%.
Work on `CN(CC(=O)Nc1ccccc1Cl)C(=O)COc1cccc2c1OC(C)(C)C2` yielded an activity change, negative = inhibition of 4.06%.
Compound `NC(=O)C1=C[C@H](c2csc3ccccc23)C[C@H](OCc2ccc(CO)cc2)O1` has an activity change, negative = inhibition of 5.45%.
`COc1ccc(Nc2ncnc3sc(-c4ccccc4)cc23)c(OC)c1` showed an activity change, negative = inhibition of -2.06%.
`O=C(Nc1ccccc1Cl)Nn1cnnc1` showed an activity change, negative = inhibition of -3.45%.
`O=C(COC(=O)c1cccs1)Nc1ccccc1Cl` showed an activity change, negative = inhibition of 4.76%.
`CC1COc2ccccc2N1S(=O)(=O)c1ccccc1` (stereo not given) showed an activity change, negative = inhibition of -6.19%.
For `Cc1cc(C)c2oc(C(=O)Nc3ccc(S(=O)(=O)Nc4nccc(C)n4)cc3)cc(=O)c2c1`, the activity change, negative = inhibition was -70.7% (active).
`COc1ccccc1NC(=O)C(C)OC(=O)CC1CCCC1` (stereo not given) showed an activity change, negative = inhibition of -4.1%.
With `O=C(CCl)Nc1ccc(Sc2ccc(NC(=O)CCl)cc2)cc1` the activity change, negative = inhibition was -61.6% (active).
In the case of `COc1ccc2oc(C(=O)OCC(=O)N(CC(C)C)c3c(N)n(Cc4ccccc4)c(=O)[nH]c3=O)c(C)c2c1`, the activity change, negative = inhibition is reported as 1.6%.
With `CCCC(=O)N1c2ccccc2NC2=C(C(=O)CCC2)C1c1ccc(F)cc1` (stereo not given) the activity change, negative = inhibition was -0.85%.
In the case of `COCOc1cc(O)c(C(=O)/C=C/c2ccc(OCOC)c(OCOC)c2)c(OCOC)c1`, the activity change, negative = inhibition is reported as 23.1%.
Compound `CN1C/C(=C/c2cccs2)C(=O)/C(=C\c2cccs2)C1` has an activity change, negative = inhibition of 19.3%.
For `CCC(=O)N(Cc1cc2cc(OC)ccc2[nH]c1=O)c1ccccc1C`, the activity change, negative = inhibition was -6.72%.
Compound `CCc1c(C)nc(N2CCN(Cc3ccccc3)CC2)[nH]c1=O` has an activity change, negative = inhibition of -0.365%.
In the case of `O=[N+]([O-])c1cccc(C=NN=Cc2ccccc2O)c1`, the activity change, negative = inhibition is reported as -25.2%.
In the case of `Cc1cccc(NC(=O)c2nc[nH]c2C(=O)NCC(=O)OCc2ccccc2)c1`, the activity change, negative = inhibition is reported as -13.1%.
Work on `COC(=O)c1ccc(COC(=O)C2CCN(S(=O)(=O)c3c(Cl)cccc3Cl)CC2)o1` yielded an activity change, negative = inhibition of 5.96%.
With `CCC(C)(NC(=O)c1ccccn1)C(=O)NC1CCCCC1` (stereo not given) the activity change, negative = inhibition was -54.6% (active).
`C=CCSc1nnc2c(n1)-c1cccc3cccc-2c13` showed an activity change, negative = inhibition of 3.46%.
Work on `Brc1ccc2nc(N3CCCC3)sc2c1` yielded an activity change, negative = inhibition of 22%.
With `COc1ccc(NC(=O)CSc2nc(C)cs2)cc1` the activity change, negative = inhibition was -86.2% (active).
